22 compounds from PubChem BioAssay (EPA / NIEHS) can be followed below.

A structure can be active in one record and inactive in another. The source made the active and inactive calls. How the source made its calls: active means hit-call score of the fitted dose curve at least 0.9, where 1 is the maximum; inactive means score below 0.9.

The target in assay [1] is Paired box protein Pax-6 (Homo sapiens) (UniProt P26367). Briefly: ATG_Pax6_CIS: Attagene CIS-FACTORIAL HepG2 Assay for human Paired Box 6 (PAX6) (AID 2282956). Conditions: HepG2 CIS-FACTORIAL PAX6 reporter transcription, RNA readout; actives raise or lower the signal. Summed up:
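HepG2 cells transiently transfected with cis-promoter-driven multiplexed reporter units sensing endogenous transcription factor activity; 24 h chemical exposure. Reporter mRNA quantified by RT-PCR, 6-FAM labelling, HpaI digestion and capillary electrophoresis; bidirectional fit versus DMSO baseline.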

Assay [2] can be described thus: ATG_PXRE_CIS: Attagene CIS-FACTORIAL HepG2 Assay for human Pregnane X Receptor Element (PXRE) (AID 2282957). Conditions: HepG2 Attagene CIS-FACTORIAL PXRE reporter, mRNA; actives raise or lower the signal. In short, it runs like this: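 Multiplexed cis-reporter assay in transiently transfected human HepG2 cells; 24 h chemical exposure. Reporter transcripts quantified by RT-PCR with fluorescent labeling and capillary electrophoresis.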

Assay [3] in a line: ATG_Sox_CIS: Attagene CIS-FACTORIAL HepG2 Assay for human SRY-box transcription factor (SOX) (AID 2282960). Conditions: HepG2 Attagene cis-factorial SOX reporter, mRNA; actives raise or lower the signal. In short, it runs like this:
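After 24 h of chemical treatment, transfected HepG2 reporter cells are lysed for total RNA. Transcript levels come from RT-PCR with labelled primer extension and capillary electrophoresis, analysed bidirectionally versus DMSO.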

The target of assay [4] is Transcription factor Sp1 (Homo sapiens) (UniProt P08047). The assay can be described thus: ATG_Sp1_CIS: Attagene CIS-FACTORIAL HepG2 Assay for human Specificity Protein 1 (Sp1) (AID 2282961). Conditions: HepG2 Sp1 cis-reporter transcription, actives raise or lower the signal. In short, it runs like this:
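Sp1-driven reporter mRNA, read as capillary electrophoresis fluorescence after RT-PCR, in transiently transfected HepG2 cells dosed for 24 h; signal change in either direction relative to DMSO.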

Assay [5] in a line: ATG_SREBP_CIS: Attagene CIS-FACTORIAL HepG2 Assay for human Sterol Regulatory Element Binding (SREBP) (AID 2282962). Conditions: HepG2 Attagene cis-factorial SREBP reporter, mRNA; actives raise or lower the signal. Summed up: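 HepG2 cells transiently transfected with multiplexed cis-promoter reporter units sensing endogenous transcription factors; reporter mRNA measured 24 h after dosing by RT-PCR, 6-FAM labeling, HpaI digestion and capillary electrophoresis. Bidirectional fit versus DMSO.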

Assay [6] addresses Signal transducer and activator of transcription 3 (Homo sapiens) (UniProt P40763). Briefly: ATG_STAT3_CIS: Attagene CIS-FACTORIAL HepG2 Assay for human Signal Transducer and Activator of Transcription 3 (STAT3) (AID 2282963). Conditions: HepG2, Attagene cis-factorial STAT3 reporter transcription; actives raise or lower the signal. In short, it runs like this:
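Values derive from bidirectional fits relative to DMSO of reporter mRNA levels, measured by RT-PCR with capillary electrophoresis, in HepG2 cells carrying transiently transfected cis-regulated reporter units and exposed 24 h.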

Assay [7] is described as follows: ATG_TCF_b_cat_CIS: Attagene CIS-FACTORIAL HepG2 Assay for human T-Cell-Factor with beta-catenin (TCF/b-cat) (AID 2282965). Conditions: HepG2 TCF/beta-catenin cis-reporter transcription, actives raise or lower the signal. Summed up:
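Cells of the HepG2 line carry transiently transfected reporter units whose promoters respond to endogenous factors. Twenty-four hours post-dosing, reporter mRNA induction is measured by fluorescent RT-PCR and capillary electrophoresis, with DMSO as baseline.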

The nature of assay [8]: ATG_PPRE_CIS: Attagene CIS-FACTORIAL HepG2 Assay for human Peroxisome Proliferator-activated Response Element (PPRE) (AID 2282958). The note with it: HepG2 PPRE cis-element reporter, Attagene transcription factor profiling; actives raise or lower the signal. Summed up:
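Multiplexed reporter transcription units under cis-regulatory promoters were transfected into HepG2 cells to capture endogenous factor activity. A 24 h incubation preceded RNA isolation and fluorescent RT-PCR fragment analysis.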

Assay [9] can be described thus: ATG_RORE_CIS: Attagene CIS-FACTORIAL HepG2 Assay for human RAR-related Orphan Receptor Element (RORE) (AID 2282959). Conditions: HepG2 Attagene cis-factorial RORE reporter, mRNA; actives raise or lower the signal. In short, it runs like this: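 Fluorescence intensity of reporter-specific cDNA fragments, separated by capillary electrophoresis, gives the signal. Source: HepG2 liver cells transiently transfected with cis-element reporters and exposed 24 h; DMSO-normalized bidirectional fit.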

Assay [10] in a line: ATG_TA_CIS: Attagene CIS-FACTORIAL HepG2 Assay for human TA Basal Promoter (AID 2282964). Conditions: HepG2 Attagene CIS-factorial TA basal promoter reporter; actives raise or lower the signal. In short, it runs like this: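 HepG2 cells transiently transfected with multiple reporter units under cis promoter elements, reporting endogenous transcription factor activity; this endpoint tracks the TA basal promoter as background control. Reporter mRNA after 24 h dosing measured by RT-PCR/capillary electrophoresis; bidirectional fits versus DMSO.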

Paired box protein Pax-6 (Homo sapiens), sequence (P26367 whole entry, looked up): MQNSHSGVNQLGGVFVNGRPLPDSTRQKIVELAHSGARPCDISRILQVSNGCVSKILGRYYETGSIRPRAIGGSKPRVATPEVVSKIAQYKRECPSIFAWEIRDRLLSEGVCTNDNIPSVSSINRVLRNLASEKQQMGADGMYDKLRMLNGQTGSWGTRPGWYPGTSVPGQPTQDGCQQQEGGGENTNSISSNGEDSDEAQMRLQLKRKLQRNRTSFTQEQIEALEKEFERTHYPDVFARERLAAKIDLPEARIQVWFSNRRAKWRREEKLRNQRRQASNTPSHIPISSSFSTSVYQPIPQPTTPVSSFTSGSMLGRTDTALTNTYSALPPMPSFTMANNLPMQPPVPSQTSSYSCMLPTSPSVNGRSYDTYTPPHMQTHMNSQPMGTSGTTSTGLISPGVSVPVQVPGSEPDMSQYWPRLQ
Signal transducer and activator of transcription 3 (Homo sapiens), sequence (P40763 whole entry, looked up): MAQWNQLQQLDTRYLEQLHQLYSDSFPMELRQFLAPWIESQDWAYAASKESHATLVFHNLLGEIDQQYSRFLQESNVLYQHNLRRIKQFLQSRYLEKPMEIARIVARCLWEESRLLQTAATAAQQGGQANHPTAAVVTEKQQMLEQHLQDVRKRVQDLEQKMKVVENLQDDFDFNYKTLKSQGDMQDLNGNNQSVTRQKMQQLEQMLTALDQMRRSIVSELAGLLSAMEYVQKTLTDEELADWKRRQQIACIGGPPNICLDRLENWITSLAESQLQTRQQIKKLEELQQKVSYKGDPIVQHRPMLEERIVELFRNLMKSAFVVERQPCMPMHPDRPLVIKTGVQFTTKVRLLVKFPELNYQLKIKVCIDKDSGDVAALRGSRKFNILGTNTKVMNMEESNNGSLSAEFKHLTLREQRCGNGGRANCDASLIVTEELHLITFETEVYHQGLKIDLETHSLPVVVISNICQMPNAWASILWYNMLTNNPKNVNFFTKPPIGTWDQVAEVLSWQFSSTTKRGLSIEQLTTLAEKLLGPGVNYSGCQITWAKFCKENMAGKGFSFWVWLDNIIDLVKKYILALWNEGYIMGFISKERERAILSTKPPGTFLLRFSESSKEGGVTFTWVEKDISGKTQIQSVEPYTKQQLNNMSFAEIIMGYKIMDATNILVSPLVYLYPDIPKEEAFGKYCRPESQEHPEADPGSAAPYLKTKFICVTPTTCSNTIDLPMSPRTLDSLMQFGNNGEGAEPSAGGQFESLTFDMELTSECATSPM
Transcription factor Sp1 (Homo sapiens), sequence (P08047 whole entry, looked up): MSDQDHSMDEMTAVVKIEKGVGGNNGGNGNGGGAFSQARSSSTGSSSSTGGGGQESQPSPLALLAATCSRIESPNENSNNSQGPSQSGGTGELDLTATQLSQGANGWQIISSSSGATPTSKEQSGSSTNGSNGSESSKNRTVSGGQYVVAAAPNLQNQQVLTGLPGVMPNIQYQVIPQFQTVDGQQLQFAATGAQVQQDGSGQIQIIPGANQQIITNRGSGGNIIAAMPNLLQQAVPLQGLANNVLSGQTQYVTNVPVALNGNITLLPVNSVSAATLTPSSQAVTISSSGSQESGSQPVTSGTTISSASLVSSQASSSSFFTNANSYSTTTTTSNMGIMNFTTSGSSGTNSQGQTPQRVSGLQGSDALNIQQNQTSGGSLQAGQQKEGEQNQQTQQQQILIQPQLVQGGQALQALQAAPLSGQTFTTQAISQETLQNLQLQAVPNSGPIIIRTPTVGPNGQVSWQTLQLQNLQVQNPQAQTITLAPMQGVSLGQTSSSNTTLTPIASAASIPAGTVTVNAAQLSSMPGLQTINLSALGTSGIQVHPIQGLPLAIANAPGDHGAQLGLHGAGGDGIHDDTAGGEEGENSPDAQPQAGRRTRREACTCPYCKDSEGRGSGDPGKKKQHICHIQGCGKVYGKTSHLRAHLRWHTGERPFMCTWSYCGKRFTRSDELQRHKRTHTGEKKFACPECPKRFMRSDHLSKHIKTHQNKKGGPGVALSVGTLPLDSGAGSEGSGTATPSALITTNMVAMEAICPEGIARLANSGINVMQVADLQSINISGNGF

Take `CCCCCCCCCCCCCCCCOS(=O)(=O)O`: the outcome in assay [1], in [2], in [3], in assay [4], in assay [5] and in assay [6] was inactive. In addition, the AC50 (usually the concentration giving half of the maximal activity seen) in assay [7] was 25.7 µM (active).
Regarding `COc1cc(C(C)C)c2c(c1)S(=O)(=O)N(COc1cc(=O)n3cccc(OCCN4CCCCC4)c3n1)C2=O`, the half-maximal activity concentration (AC50) is 8.11 µM (active) in [1]; 3.27 µM (active) in [2]; 4.26 µM (active) in [3]; 3.94 µM (active) in assay [4]; 3.78 µM (active) in assay [5]; 4.04 µM (active) in assay [7]. Further, in [6], the compound was classed as inactive.
Regarding `CCCCCOC(C)=O`, the compound was called inactive in assay [2], in assay [8], in assay [9], in assay [3], in assay [4] and in assay [5]. For the same compound, the compound was classed as inactive in assay [6], in [10] and in assay [7].
Turning to `CCCC(CCC)C(=O)O`, the call in [1], in assay [2], in assay [3], in assay [4], in assay [5] and in assay [6] was inactive. Besides, the result in assay [10] and in assay [7] was inactive.
For the compound `OC[C@H]1O[C@@H]2O[C@H]3[C@H](O)[C@@H](O)[C@@H](O[C@H]4[C@H](O)[C@@H](O)[C@@H](O[C@H]5[C@H](O)[C@@H](O)[C@@H](O[C@H]6[C@H](O)[C@@H](O)[C@@H](O[C@H]7[C@H](O)[C@@H](O)[C@@H](O[C@H]1[C@H](O)[C@H]2O)O[C@@H]7CO)O[C@@H]6CO)O[C@@H]5CO)O[C@@H]4CO)O[C@@H]3CO`, the outcome in assay [1], in assay [9], in assay [3], in assay [4], in assay [5] and in [6] was inactive. For the same compound, the outcome in [10] and in assay [7] was inactive. The half-maximal activity concentration (AC50) in assay [2] was 18.4 µM (active).
Regarding `OCCNCCO`, the outcome in [1], in assay [2], in [3], in assay [4], in assay [5] and in assay [6] was inactive. In addition, the compound was called inactive in [10] and in assay [7].
As to `CCOC(N)=O`, the result in assay [1], in [2], in assay [3], in [4], in assay [5] and in [6] was inactive. In addition, the call in assay [10] and in [7] was inactive.
In the case of `CCc1cccc(CC)c1N`, the result in assay [1], in assay [3], in assay [4], in [5], in assay [6] and in [10] was inactive. For the same compound, in assay [7], the compound was classed as inactive. For the same compound, the AC50 in assay [2] was 27.7 µM (active).
As for `c1ccc2c(c1)-c1cccc3c1c-2cc1ccccc13`, the compound was classed as inactive in [2], in assay [8], in [3], in assay [4], in [5] and in assay [6]. Further, the call in assay [7] was inactive. The AC50 in assay [8] was 2.26 µM (active).
Take `OC(CCl)CCl`: the result in [2], in assay [8], in [9], in assay [3], in assay [4] and in assay [5] was inactive. In addition, the outcome in assay [6] and in assay [7] was inactive.
On to `CCc1ccc(O)c(C(C)(C)C)c1`, for which the AC50 in [2] was 15.9 µM (active); in [8], 42 µM (active). Also, the compound was called inactive in assay [9], in assay [3], in assay [4], in assay [5], in assay [6] and in assay [7].
Take `CNC(C)=O`: the concentration at half-maximal activity (AC50) in assay [2] is 26.1 µM (active). Moreover, the compound was classed as inactive in [8], in [9], in [3], in assay [4], in assay [5] and in assay [6]. For the same compound, the call in assay [10] and in [7] was inactive.
As for `NC(=O)N1c2ccccc2C=Cc2ccccc21`, the AC50 in assay [2] is 34.8 µM (active). In addition, the call in assay [8], in assay [9], in assay [3], in assay [4], in assay [5] and in assay [6] was inactive. Moreover, in assay [7], the result was inactive.
As for `NC(=O)N(O)[C@@H]1COc2cc(OCc3ccccc3)ccc21`, the result in [1], in assay [2], in assay [8], in [3], in assay [4] and in assay [5] was inactive. Also, the call in [6] and in assay [7] was inactive.
On to `Cc1nc(-c2ccccn2)ncc1C(=O)Nn1cc(C)c2cc(F)ccc21`, for which the concentration at half-maximal activity (AC50) in assay [2] is 4.24 µM (active). For the same compound, the compound was classed as inactive in assay [8], in assay [9], in assay [3], in assay [4], in assay [5] and in assay [6]. Also, the result in assay [10] and in assay [7] was inactive.
With `FC(F)(F)COC(OCC(F)(F)F)OCC(F)(F)F`, the compound was called inactive in assay [1], in [2], in [8], in [3], in [4] and in assay [5]. Also, the result in [6] and in assay [7] was inactive.
Take `O=C1CN(N=Cc2ccc([N+](=O)[O-])o2)C(=O)N1`: the call in assay [2], in [8], in assay [9], in [3], in assay [4] and in assay [5] was inactive. Also, the compound was classed as inactive in [6] and in [10]. In addition, the concentration at half-maximal activity (AC50) in assay [7] was 21.4 µM (active).
As for `O=C(O)CO`, the result in assay [2], in [8], in assay [3], in [4], in assay [5] and in [6] was inactive. Further, in [7], the call was inactive.
Consider `CCCCC(CC)C(=O)OCCOCCOCCOC(=O)C(CC)CCCC` (stereo not drawn), for which, in assay [2], the AC50 is 27.5 µM (active). The result in [8], in assay [9], in [3], in assay [4], in assay [5] and in assay [6] was inactive. Moreover, in [7], the call was inactive.
Regarding `S=P(N1CC1)(N1CC1)N1CC1`, the figures for the AC50 in assay [2] and in assay [5] were 12.1 µM (active) [middle of 4 runs] and 157 µM (active), respectively. In addition, the result in assay [8], in assay [3], in assay [4], in assay [5], in [6] and in assay [10] was inactive. Also, the compound was classed as inactive in assay [7].
Turning to `CC(C)CC(C)O` (stereo not drawn), the outcome in assay [2], in [8], in [3], in [4], in assay [5] and in assay [6] was inactive. For the same compound, the call in assay [10] and in assay [7] was inactive.
Consider `CC1(C)C(=O)N(Cl)C(=O)N1Cl`, for which the compound was classed as inactive in assay [2], in [3], in assay [4], in assay [5], in assay [6] and in [10]. For the same compound, the compound was called inactive in [7].
